# Screening results: PubChem BioAssay, National Center for Advancing Translational Sciences (NCATS)
# HCV inhibitor = qHTS Assay for Inhibitors of Hepatitis C Virus (HCV); actives 3.4% (n = 340,000); Huh7.5.1 HCVcc-Cre infection, luciferase reporter, 44 h; Potency, µM (series often up to 41.8 µM), without a hit: at the highest dose activity change, negative = inhibition, usual class: inhibitors; note: potency is the fitted concentration of half-maximal effect; % is set by controls: 0 for no effect and ±100 for the full control effect
#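 After 44 h co-culture of compound, cells and HCVcc-Cre (~0.5 moi), substrate is added for 15 min at room temperature and luciferase measured over 15 sec. Cells were seeded at 1,000/well and pre-cultured 4 h.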
# Pf growth 96h = Primary qHTS for delayed death inhibitors of the malarial parasite plastid, 96 hour incubation. actives 6.9% (n = 320,000). P. falciparum luciferase reporter growth, 96 h. Potency, µM (highest dose often 28.7 µM), without a hit: top-dose activity change, negative = inhibition, actives largely listed as inhibitors; note: potency is the fitted concentration of half-maximal effect; % is set by controls: 0 for no effect and ±100 for the full control effect
#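 Cell-based qHTS: luciferase-tagged P. falciparum in erythrocytes (2% hematocrit, 0.05% parasitemia final) incubated with compounds for 96 hours, 37 C, 5% CO2; luciferase detection reagent then added and luminescence measured.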
# Shiga toxin inh = A qHTS for Small Molecule Inhibitors of Shiga Toxin | actives 9.2% (n = 290,000) | AID 2315, 2010 | inhibition, % at 38.7 µM | Vero cells, Shiga toxin protein synthesis inhibition reporter; in the data active = inhibition mostly above about 28%, no sharp cut-off; inactive = mostly below about 43%; note: 0% is about no effect
# Cycloheximide cs = Cycloheximide Counterscreen for Small Molecule Inhibitors of Shiga Toxin; actives 12% (n = 300,000); AID 2314, 2010; max response, %; cell reporter, cycloheximide protein synthesis inhibition counterscreen; in the data active = max response mostly above about 13%, no sharp cut-off; inactive = mostly below about 14%; note: read at 38.3 µM for the half of the compounds with a filed dose; 0% is about no effect
# Pf growth 48h = Primary qHTS for delayed death inhibitors of the malarial parasite plastid, 48 hour incubation. P. falciparum luciferase growth in erythrocytes, 48 h. Potency, µM (top dose mostly 28.7 µM), for the others: at the top dose activity change, negative = inhibition, actives largely listed as inhibitors. actives 5.9% (n = 310,000); note: potency is the fitted concentration of half-maximal effect; % is set by controls: 0 for no effect and ±100 for the full control effect
#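 Cell-based growth assay: transgenic P. falciparum expressing firefly luciferase, cultured in red cells within RPMI 1640 containing 0.5% w/v Albumax, 24 mM bicarbonate and gentamycin. A drop in luciferase activity indicates inhibition.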
# HCMV inh = qHTS Assay for inhibitors of the human cytomegalovirus (HCMV). activity change, negative = inhibition, % at 57.5 µM. HFF cells, HCMV-luciferase reporter, 72 h; stronger effect = lower value. actives 4.5% (n = 410,000). AID 1259415, 2018; in the data active = activity change below about -60%; inconclusive = no clear call, values can overlap the other calls; inactive = above about -39%; note: % is set by controls: 0 for no effect and ±100 for the full control effect
#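 After 16 h attachment at 37C, HFF cells received test compound and HCMV-luciferase (1 PFU/cell); reporter luminescence read 72 h later, data normalized against buffer-only and known inhibitor Salinomycin.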
# Numbers without * were called inactive; ? = inconclusive; . = no result shown; [ ] = another dose, or the depositor's remark. Shown are actives, neighbours in structure and some others; about 21% of the full set was active somewhere. Unless noted, calls come from the whole dose curve; as a rule, active = well fitted inhibition curve with a large enough effect; inconclusive = small, poorly fitted or top-dose-only effect, or another doubt; inactive = no such curve, though single readings can be large or run the other way.
SMILES,HCV inhibitor,Pf growth 96h,Shiga toxin inh,Cycloheximide cs,Pf growth 48h,HCMV inh
Cn1c2ccccc2c2cc(/C=N/NC(=O)c3ccccc3F)ccc21,14µM*,?,79*,41*,?,-3
Cc1ccc(-n2c(SCC(N)=O)nc3c(oc4ccccc43)c2=O)cc1C,.,.,.,.,.,13
CCCc1cc(C(=O)N2CCCC(Cc3ccccc3C)(C(=O)OCC)C2)no1 (stereo unspecified),?,-8%,-7,3,?,-40
Cn1c(SCC(=O)Nc2nncs2)nnc1C1CC1,21%,?,-6,-1,16%,-6
COc1ccc(S(=O)(=O)N2CCCCC2)cc1NC(=O)CCNC(=O)c1ccc(Br)cc1,-4%,9%,.,.,9%,-7
CCOc1cc(/C=N/NC(N)=O)cc(Br)c1OCc1ccccc1,?,41%,-18,-1,3%,-38
Cc1cc(C)cc(C(=O)NC(=S)Nc2ccc(Cc3ccncc3)cc2)c1,?,-8%,-8,-1,?,-74*
O=C(Cc1ccccc1)Nc1ccc(NC(=O)c2cccc(Cl)c2)cc1,-20%,-28%,-18,-7,10%,-38
c1csc(-c2nnsc2-c2nc3ccccc3[nH]2)c1,-3%,?,45,24,15%,-21
CCCCOc1ccc(C2C3CN(C(=O)OCC)CC=C3C(C#N)=C(N)C2(C#N)C#N)cc1OC (stereo unspecified),-13%,.,3,7,12µM*,33
Cc1c(Nc2c3c(c(C#N)c4nc5ccccc5n24)CCC3)c(=O)n(-c2ccccc2)n1C,.,13%,16,-4,-2%,.
COc1cc(NC(=O)Cc2cccs2)cc(OC)c1,?,10µM*,-6,-3,1%,25
Cc1ccccc1C(=O)NNC(=O)C12CC3CC(CC(C3)C1)C2,12%,?,-8,-3,-6%,-24
O=C(Nc1ccc(Cl)cn1)c1cccc(S(=O)(=O)N2CCOCC2)c1,-2%,.,1,7,10%,7
CSCC(=O)N1CCCC(CNC(=O)c2ccc(-c3ccccc3)cc2)C1 (stereo unspecified),?,21%,22,12*,?,-15
COc1ccc(CC(=O)Nc2ccc3nc(N4CCCCC4)cc(C)c3c2)cc1,.,.,.,.,.,6
CCOC(=O)c1cc(-c2ccccc2)sc1NC(=O)C(C)N1C(=O)NC(C)(c2ccc(Cl)cc2)C1=O (stereo unspecified),?,9.3µM*,-3,-2,.,8
CCSC1(SCC)N=C(N)C2(C#N)C(c3ccc(OC)c(OC)c3OC)C12C#N (stereo unspecified),8.9µM*,12%,-10,-4,?,3
O=C1c2ccccc2S(=O)(=O)N1CCOc1ccccc1,19%,59%,56,35*,33%,-24
CC(=O)Nc1cccc(NC(=O)Cc2ccc3ccccc3c2)c1,?,?,3,13,5%,-3
Cc1ccc(-c2nnc3cccc(Cl)n23)cc1,16%,?,-8,1,10%,-6
O=C(Cn1ncc(Cl)c(Cl)c1=O)NC1CCS(=O)(=O)C1 (stereo unspecified),-26%,-6%,-5,-1,-14%,-63*
CC[C@]12c3[nH]c4ccc(Cl)cc4c3CCN1C(=O)[C@@H](CC(=O)NC(C)(C)C)C[C@@H]2C(=O)N1CCN(C(=O)c2ccco2)CC1,16%,.,.,.,.,-14
CC(Oc1ccc2c3c(c(=O)oc2c1)CCCC3)C(=O)NCCN1CCOCC1 (stereo unspecified),-2%,9%,-3,3,12%,0
COc1ccc(CCC(=O)N2CCN(S(=O)(=O)c3ccc4ccccc4c3)CC2)cc1,-13%,?,-18,-2,-28%,-35
SMILES,HCV inhibitor,Pf growth 96h,Shiga toxin inh,Cycloheximide cs,Pf growth 48h,HCMV inh
CCCCCC(=O)Nc1cccc(C2=NOC3(C2)C[C@@H](C(N)=O)N(C(=O)Cc2ccc([N+](=O)[O-])cc2)C3)c1 (stereo partly specified),-13%,?,-6,-3,?,28
CC(C)(C)c1ccc(NNC(=O)C2CCC2)cc1,9%,13%,-2,2,29%,24
COc1ccc(-c2cc(CNc3nc(NC(C)C)nc4cc(-c5ccccc5)sc34)on2)cc1,.,.,.,.,.,-99*
COc1ccc(-n2cc(CN(C)C(C)c3ccncn3)c(-c3cccc(F)c3)n2)cc1 (stereo unspecified),?,8%,2,3,10µM*,-17
COC(=O)NN=C1CCC(c2ccccc2)CC1 (stereo unspecified),17%,?,30*,25,10%,11
CCn1c2ccccc2c2cc(Nc3cc(C)nc4ncnn34)ccc21,?,7%,-15,-5,0.074µM*,-20
CCc1noc(C)c1C(=O)NNC(=O)c1ccccc1F,9%,37%,.,.,19%,-9
CC(=O)Nc1ccc(NC(=O)CSc2nc3ccccc3c(=O)n2CCCN2CCOCC2)cc1,26%,.,.,.,.,-8
CCN1CCN(C(c2ccc(OC)cc2)c2c(O)cc(C)n(Cc3ccco3)c2=O)CC1 (stereo unspecified),.,.,.,.,.,3
CCCn1c(N2CCN(Cc3ccc(Cl)cc3)CC2)nc2ccccc21,13µM*,29%,20,6,?,-14
Cc1ccc(C(=O)NCCCNC(=O)c2ccccc2F)cn1,-3%,2.9µM*,-5,-2,3%,-6
Cc1ccc(C(=O)Nc2cccc(S(=O)(=O)N3CCCCC3)c2)cc1S(=O)(=O)N1CCOCC1,8.9µM*,.,.,.,.,-37
CCc1nc2ccc(C(=O)Nc3ccc4c(c3)OCO4)cc2nc1CC,2µM*,?,35,27*,37%,-31
O=C(CSc1nc2ccccc2s1)NCCOc1ccccc1,5%,-5%,17,15*,28%,7
CC1(C)[C@@H]2CC[C@]1(C)[C@@H](OC(=O)CSC#N)C2,.,-19%,.,.,-12%,.
Cc1cc(NC(=O)Nc2cccc(Cl)c2)n(-c2ccccc2)n1,?,0%,14,1,0%,6
CCN(CC)C1=N/C(=C\c2ccc(OC)cc2)C(=O)N1c1ccccc1,?,-29%,0,-2,4%,-74*
CCOC(=O)c1c(S(=O)(=O)Nc2ccccc2OCC)c(C)n(C)c1C,13%,53%,3,-4,13%,-17
COc1ccc(OC)c(NC(=O)C2CCCN2C(=O)C2CCC(C)CC2)c1 (stereo unspecified),-11%,9.3µM*,-6,-3,.,-11
CN(C)CCNC(=O)c1cc(Sc2ccc(F)cc2)nc2ccccc12,.,-20%,25,-1,-26%,.
Cc1ccc(OCC(=O)N2CCN(S(=O)(=O)c3ccccc3[N+](=O)[O-])CC2)cc1,9%,30%[5.75 µM],-2,-3,9.3µM*,?
CC(C(=O)O)n1ncc2ccccc2c1=O (stereo unspecified),7%,32%,-5,-1,2.6µM*,0
